Out of some 290,000 compounds screened, about 3,000 (1%) were called active. This excerpt belongs to a sample that is enriched for actives. A number with no mark means an inactive call. No stated cut-off is given here; in the data, active means inhibition mostly above about 36% (no sharp cut-off); inactive means mostly below about 34%.

The nature of the test: inhibition of NOD1-driven NF-kB reporter – cell-based, luminescence, uHTS, primary screen (AID 1578).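 Further: HEK-293T reporter cells stimulated with the NOD1 agonist gamma-tri-DAP.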 Particulars: NOD1-driven NF-kB luciferase reporter cells, at 4 µM, active compounds read high. In general terms: Reporter assays use an easily measured gene product as a stand-in for the process of interest.
On to `CCOc1ccc(C2C(C(=O)c3ccco3)=C(O)C(=O)N2CCN2CCOCC2)cc1` (stereo unspecified), for which the inhibition is 8.2%.

As for `COc1cccc(OCc2cc(C(=O)N3CCC(c4ccncc4)CC3)no2)c1`, the inhibition is 26.7%.

Take `CS(=O)(=O)N(CC(=O)NCC1CCCO1)c1cc(Cl)ccc1Cl` (stereo unspecified): the inhibition was 2.4%.

In the case of `O=C(Nc1ccon1)c1ccc(S(=O)(=O)N2CCOCC2)cc1`, the inhibition is -5.1%.

With `COc1ccc(OC)c(NC(=O)Cc2c(C(=O)O)n(C)c3ccccc23)c1`, the inhibition was -25.2%.

Turning to `c1ccc(Nc2nc(-c3cccs3)cs2)nc1`, the inhibition was -50.9%.

As to `COc1ccccc1N=Nc1ccc(O)c2ncccc12`, the inhibition is -11.7%.

As for `Cc1ccc(NC(=O)c2cc(-n3cnnc3)ccc2Cl)cc1`, the inhibition is -21.5%.

As to `COc1ccc(C(C(=O)NC2CCCC2)N(C(=O)c2ccoc2C)c2ccc(C)cc2)cc1` (stereo unspecified), the inhibition was -10.4%.

In the case of `CC1CCc2nc(NC(=O)C3CC3)sc2C1` (stereo unspecified), the inhibition is -43.5%.

As to `CCCCc1c(O)nc(SCC(=O)c2ccccc2)n(-c2ccccc2)c1=O`, the inhibition is -1.5%.

As for `CN1CCN(c2ccc(-c3ccc4ccccc4n3)cc2)CC1`, the inhibition was 90.2% (active).

Take `CC(=O)Nc1ccc(NC(=O)CSc2nc(N)c(NC(=O)c3ccco3)c(=O)[nH]2)cc1`: the inhibition was -35.9%.

Consider `O=C(CCC(=O)NC1CCCCCC1)Nc1nnc(C(F)(F)F)s1`, for which the inhibition is -18.1%.

As to `Cc1[nH]c2ccccc2c1C(=O)/C=C/c1ccccc1Cl`, the inhibition was -24.5%.

With `CC1=NN(C(=O)c2ccc(Cn3nc(C)c([N+](=O)[O-])c3C)o2)C(O)(C(F)(F)F)C1` (stereo unspecified), the inhibition is -21.3%.

Regarding `CCCCN(C)Cc1cc(=O)oc2ccc3ccccc3c12`, the inhibition is -5.4%.

In the case of `COc1ccccc1S(=O)(=O)N1CCC(C(=O)O)(c2ccccc2)CC1`, the inhibition is 14.5%.

On to `C=CCNC(=S)N/N=C/c1ccc(C(C)(C)C)cc1`, for which the inhibition is 3.2%.

For the compound `CC(C)(C)OC(=O)N/N=C/c1cccn1-c1ccc([N+](=O)[O-])cc1`, the inhibition is -6.6%.

Take `CNC(=O)CCc1[nH]c2ccccc2c1Sc1ccccc1`: the inhibition was 2.6%.

On to `CC(C)Cn1c(N)c(C(=O)COC(=O)c2ccccc2Cl)c(=O)n(C)c1=O`, for which the inhibition was -12.9%.

As for `COC(=O)c1nc(NC(=O)c2cc(OC)c(OC)c(OC)c2)n[nH]1`, the inhibition was 15.5%.

Take `O=C(NCc1ccccc1)c1c(Cl)nc(Cl)c(Cl)c1Cl`: the inhibition was 54.5% (active).

As to `C=CC[n+]1c(-c2ccc(C)cc2)csc1Nc1c(C)n(C)n(-c2ccccc2)c1=O`, the inhibition was 8.4%.

As for `CS(=O)(=O)c1nc(-c2ccc(F)cc2)cc(C(F)(F)F)n1`, the inhibition was 103% (active).

On to `CCC(C(=O)NC(C)c1ccccc1)C(=O)NC(C)c1ccccc1` (stereo unspecified), for which the inhibition was -9.8%.

With `COc1ccccc1N1CCN(CCC(=O)Nc2cccc(Cl)c2)CC1`, the inhibition is -7.2%.

On to `Cc1nc(N2CCN(C(=O)CCC(=O)O)CC2)c2c(C)c(C)sc2n1`, for which the inhibition is -16.7%.

Consider `BrC(=C\c1ccccc1)/C=N/n1cnnc1`, for which the inhibition was 66.7% (active).

For the compound `Oc1ccccc1/C=N/Nc1cccc2cccnc12`, the inhibition was -47.2%.

In the case of `Nc1[nH]n2c(=O)cc(-c3ccccc3)nc2c1N=Nc1ccc(S(N)(=O)=O)cc1`, the inhibition is -26%.

In the case of `O=C(OCC(=O)C12CC3CC(CC(C3)C1)C2)c1cnccn1`, the inhibition is -23.7%.

Turning to `Fc1ccc(-n2nnc(-c3nccs3)n2)cc1`, the inhibition is -26%.

For the compound `O=C(O)c1cccc(NS(=O)(=O)c2cc(S(=O)(=O)c3ccc(Cl)cc3)ccc2Cl)c1`, the inhibition was 0.3%.

Turning to `O=C(CN1CCCCC1)NNC(=O)c1cccc(Br)c1`, the inhibition was 5.1%.

As for `CC(CCc1ccccc1)NC(=O)CN1CCSc2ccccc21` (stereo unspecified), the inhibition is 8%.

Consider `Cc1cc(-n2c(C)cc(C(=O)CCl)c2C)no1`, for which the inhibition was 46.4% (active).

For the compound `Cc1csc(NC(=O)c2cc3c(s2)CCCCC3)n1`, the inhibition was 73.7% (active).

`Clc1cccc(-c2nc(-c3ccccn3)no2)c1`: the inhibition is -17.2%.

Consider `Cc1ccc(SCC(=O)N2N=CCC2c2ccccc2)cc1` (stereo unspecified), for which the inhibition was -19.9%.

For the compound `COc1cccc2cc(-c3cc(=O)oc4cc(C)c(OCC(C)=O)cc34)oc12`, the inhibition was 71.3% (active).

As to `O=C(CCc1nnc(CCC2CCCCC2)o1)NCCc1ccccn1`, the inhibition was -21.2%.

Turning to `CCOc1ccc(NS(=O)(=O)c2ccc(NC(=O)C3CC3)cc2)cc1`, the inhibition is 23.9%.

Regarding `O=C(NCCc1csc(-c2ccccc2)n1)c1c(F)cccc1F`, the inhibition is -19.1%.

`Cc1ccc(NC(=O)c2cncc(Br)c2)c(O)c1`: the inhibition is 66% (active).

On to `COc1cc2ccccc2cc1C(=O)Nc1ccc(N2CCN(C(=O)C(C)C)CC2)cc1`, for which the inhibition is 17.8%.

With `C/C(CC(=O)NCc1ccc(Cl)cc1)=N\NC(=O)Cc1ccccc1`, the inhibition is -22.7%.

Regarding `Cc1ccc(CNC(=O)CNS(=O)(=O)c2cccc3nsnc23)cc1`, the inhibition was -18.7%.

For the compound `O=C1NN(c2ccccc2)C(=O)/C1=C/c1ccc(-c2ccc(C(=O)O)cc2)o1`, the inhibition was -32%.

With `O=[N+]([O-])c1cc(CN2CCCC2)c2cccnc2c1O`, the inhibition is 2.2%.

Take `CC(C)(C)c1ccc(C(=O)n2cnc3ccccc32)cc1`: the inhibition was -13.4%.

Consider `COC(=O)c1ccccc1NC(=O)Cn1cnc2cc(C)c(C)cc21`, for which the inhibition is -3.9%.

Turning to `CC(=O)Nc1ccc(-c2csc(-c3cccnc3)n2)cc1`, the inhibition is -31.8%.

For `Cc1c(CCO)c(=O)[nH]n1S(=O)(=O)c1ccc(Cl)cc1Cl`, the inhibition is -2.3%.

As to `CC(=O)Nc1ccc(NC(=O)/C=C/c2cccc(C(F)(F)F)c2)cc1`, the inhibition was -14.7%.

As to `COc1ccc(CCNC(=O)c2ccc(-c3ccc([N+](=O)[O-])cc3Cl)o2)cc1`, the inhibition was 4.2%.

`CSC(=Nc1ccc(Cl)cc1)N[n+]1ccccc1`: the inhibition is -6.8%.

On to `Cc1ccc(CCNC(=O)CN(C)S(=O)(=O)c2ccc3c(c2)n(C)c(=O)c(=O)n3C)cc1`, for which the inhibition was -2.1%.

For `O=C(Cc1ccccc1)NN1C(=O)C2C3C=CC(C3)[C@@H]2C1=O` (stereo partly specified), the inhibition was -12.9%.

As to `O=C(COc1ccc(Cl)cc1Cl)Nc1ccccc1NS(=O)(=O)c1cccs1`, the inhibition was 38.6%.

`CC(Oc1ccccc1)c1ccnc2nc(/N=C/N(C)C)nn12` (stereo unspecified): the inhibition is -24.9%.

For `O=S(=O)(Nc1ccc(N2CCOCC2)cc1)c1cccs1`, the inhibition is -20.1%.

On to `Cc1ccc(NC(=O)C2CCC(CNC(=O)[C@@H]3Cc4ccccc4CN3)CC2)cc1` (stereo partly specified), for which the inhibition was -2.3%.

Regarding `CC/C(C)=N\N=C\c1c(O)n(CC)c2cc(C3=NNC(=O)CC3)ccc12`, the inhibition is -29.5%.

On to `C=C(C)Cc1c(C)c(C#N)c2[nH]c3ccccc3n2c1=O`, for which the inhibition is 19.2%.

As to `O=[N+]([O-])c1ccc(/C=[N+](\[O-])[C@@H]2CCCC[C@@H]2/[N+]([O-])=C/c2ccc([N+](=O)[O-])o2)o1`, the inhibition was -2%.

In the case of `Cc1ccccc1CN1CCc2cc([N+](=O)[O-])ccc21`, the inhibition is 58.2% (active).

For `Cc1ccc2[nH]cc(C(=O)CN3CCN(c4ccccn4)CC3)c2c1`, the inhibition was -23%.

Consider `CC(C)(C)c1[nH]nc2c1C(c1ccsc1)C(C#N)=C(N)O2` (stereo unspecified), for which the inhibition was 59.2% (active).

For the compound `CCOc1ccc(N(CC(=O)O)S(=O)(=O)c2ccc(F)cc2)cc1`, the inhibition is 22.2%.

`CC1=NCCN1S(=O)(=O)c1cc([N+](=O)[O-])ccc1Cl`: the inhibition is -40.2%.

For the compound `CCN(C(=O)COC(=O)CSc1ccc([N+](=O)[O-])cc1)C1CCS(=O)(=O)C1` (stereo unspecified), the inhibition was -23.6%.

Turning to `Cc1cccc(C)c1OCCNC(=O)c1ccc2ccccc2n1`, the inhibition was 53.9%.

For the compound `CC(C)c1[nH]c(=O)c(C#N)c2c1COC(C)(C)C2`, the inhibition was -18.6%.

Turning to `COc1ccc(-c2ccc(/C=C3\C(=O)N(c4ccccc4)N=C3c3ccccc3)o2)c([N+](=O)[O-])c1`, the inhibition was 10.5%.

For `O=C(Nc1ccc(Cl)cc1)N(Cc1nc2ccccc2c(=O)[nH]1)Cc1cccs1`, the inhibition was 99.1% (active).

Consider `Cc1ccc(NC(=S)NNC(=O)c2ccc(N3CCOCC3)c([N+](=O)[O-])c2)cc1C`, for which the inhibition is -2.1%.

On to `CC(C)C(=O)Nc1ccc(C(=O)NCc2cccnc2)cc1`, for which the inhibition is -35.1%.

As for `O=C(CSc1ccccn1)Nc1nonc1[N+](=O)[O-]`, the inhibition is 57.6% (active).

Take `COc1ccc(NC(=O)c2cc(S(=O)(=O)N3CCOCC3)cn2C)c(OC)c1`: the inhibition was -19%.

As to `COc1cc(OC)c2cc(C(=O)N[C@H](C(=O)N3CCC[C@H]3C(=O)O)C(C)C)n(C)c2c1`, the inhibition is -17.5%.

Regarding `COCCn1c(-c2ccc(OC)cc2)cnc1SCC(=O)Nc1cccc2ccccc12`, the inhibition is -37.9%.

For the compound `O=C(CCN1CCN(Cc2ccccc2)CC1)NNC(=O)Cc1ccc(Cl)c(Cl)c1`, the inhibition was -1.2%.

Take `c1ccc(C2NCCn3cccc32)cc1` (stereo unspecified): the inhibition was -14.6%.

Consider `Cc1cc(C)n2nc(SCc3cccc(S(=O)(=O)N(C)C)c3)nc2n1`, for which the inhibition is 7.2%.

`COc1cc(/C=N/c2oc(-c3ccccc3)cc2C#N)ccc1O`: the inhibition is -15.3%.

`Cc1ccc(NC(=S)N(Cc2ccc(Br)cc2)Cc2ccc(C(=O)O)cc2)cc1C`: the inhibition is -22.8%.

With `COc1ccc(S(=O)(=O)NCc2ccc(C(=O)O)cc2)cc1`, the inhibition is 40.7% (active).

On to `c1ccc(-c2cccc(-c3ccccn3)n2)nc1`, for which the inhibition was 90.2% (active).

On to `COc1ccc2[nH]c(=O)c(CN(CC3CCCO3)C(=S)Nc3ccc(C)cc3)cc2c1` (stereo unspecified), for which the inhibition is -18.3%.

The term inhibition denotes the relative decrease from the control value, in per cent.

The values are drawn from PubChem BioAssay AID1578 (Sanford-Burnham Center for Chemical Genomics, 2009).
